Assay outcomes (PubChem BioAssay)
Shown is part of a subset that was picked to be rich in hits.
VACV E9 pol inh – vaccinia E9 polymerase processive synthesis inhibition; actives 0.94% (n = 46,000); normalized absorbance, % (test concentration not listed); in vitro processive DNA synthesis, absorbance read-out; stronger effect = lower value; AID 493162; in the data active = normalized absorbance mostly below about 85%, no sharp cut-off; inactive = mostly above about 86%
Numbers without * were called inactive.

SMILES	VACV E9 pol inh
CN1CCCC(OC(=O)C(C)(c2ccccc2)c2ccccc2)C1 (configuration not stated)	106.7
O=C(Cn1c(=O)n2nc(-c3ccccc3)nc2c2ccccc21)c1ccc(Br)cc1	104.1
CCCCN1CCc2c1nc1ccc(Br)cc1c2N	87.0*
O=C(O)c1ccc(C2Nc3ccccc3C3C=CCC32)cc1 (configuration not stated)	10.5*
CC12COC3(C(=O)O)CC1CCC32C (configuration not stated)	100.8
COC(=O)c1ccc2c(c1)NC(=O)C1CCCN21 (configuration not stated)	94.4
CCOC(=O)CN1C(=O)/C(=C/c2ccccc2)SC1=S	81.5*
CCN1CCN(c2ccc(NC(=O)c3cccc(Br)c3)cc2)CC1	97.0
Cc1nc2c3ccccc3nc(NN3C(=O)CCC3=O)n2n1	102.0
Cc1ccsc1CCN1CSC2=C(C#N)C(c3ccc(Cl)cc3)CC(=O)N2C1 (configuration not stated)	64.1
CC1CC(C)CN(S(=O)(=O)c2ccc(Cl)cc2)C1 (configuration not stated)	100.4
CCOc1ccc(N=C2C(=O)N(CN3CCCCC3)c3ccccc32)cc1	100.4
Cc1c(O)ccc(-c2n[nH]c(C(F)(F)F)c2Oc2ccccc2)c1O	93.0
CN(C)c1ccc(C(=NO)c2ccc(N(C)C)cc2)cc1	99.9
C[n+]1c2cc(N)ccc2cc2ccc(N)cc21	10.5*
CN=C1S/C(=C/c2cccc(F)c2)C(=O)N1C	99.9
NC(=O)c1cc[n+](CC2=C(C(=O)O)N3C(=O)C(NC(=O)C(c4ccccc4)S(=O)(=O)[O-])C3SC2)cc1 (configuration not stated)	83.3*
CCCS(=O)(=O)N1CCC(C(=O)N2CCC3(CC2)OCCO3)CC1	100.7
CCn1c2ccccc2c2cc(CN3CCN(Cc4cccc(C)c4)CC3)ccc21	99.4
Cc1ccc2oc(-c3ccccc3)c(CN3CCOCC3)c(=O)c2c1	97.8
COc1ccc2cc3cc(C(=O)NCCC4=CCCCC4)sc3nc2c1	102.9
BrCc1ccc(-c2noc(-c3ccncc3)n2)cc1	21.0*
O=C(c1ccc(F)cc1)N1c2ccccc2C=Cc2ccccc21	93.7
O=c1cc(-c2ccccc2)oc2ccc(Cl)cc12	102.5
COc1cc(NS(=O)(=O)c2ccc(NC(=O)c3ccccc3)cc2)nc(OC)n1	100.6
SMILES	VACV E9 pol inh
CC(NCc1ccccc1)C1CC1 (configuration not stated)	100.4
CC(C)C1Nc2ccc(C(=O)O)cc2C2C=CCC21 (configuration not stated)	77.9*
Cc1cc(NS(=O)(=O)c2ccc(N=Cc3ccccc3O)cc2)no1	98.1
COc1ccc(NC(=O)Cn2cnc3ccccc3c2=O)cc1	102.2
CCOC(=O)c1cccc2c1-c1ccccc1C2=O	92.0
c1cc(-c2nnn(C3CCCCC3)c2NC2CCCCC2)[nH]n1	100.5
CC1CCc2sc(NC(=O)c3ccco3)c(C#N)c2C1 (configuration not stated)	85.3
O=C(O)c1ccccc1-c1nc2ccccc2s1	98.8
CCOC(=O)c1cn(Cc2cccc(Cl)c2)c2cc(C)nn2c1=O	110.0
CCOC(=O)c1c(C)oc2c1c(CN1CCN(C)CC1)c(O)c1ccccc12	99.3
